# EPAC2 antag: blocks human EPAC2 exchange factor; Q8WZA2; EPAC2 GEF exchange of Rap1B-BODIPY-GDP, fluorescence; Potency, µM (highest dose often 114 µM), for the others: at the highest dose activity, negative = inhibition, actives largely listed as inhibitors; hit rate 0.18% among 360,000; AID 720708; further: on the % scale 0 is the no-effect control and ±100 the full control effect; nearly all actives have a fitted effect of over 45% in size
# Target sequence (Q8WZA2 whole entry, looked up): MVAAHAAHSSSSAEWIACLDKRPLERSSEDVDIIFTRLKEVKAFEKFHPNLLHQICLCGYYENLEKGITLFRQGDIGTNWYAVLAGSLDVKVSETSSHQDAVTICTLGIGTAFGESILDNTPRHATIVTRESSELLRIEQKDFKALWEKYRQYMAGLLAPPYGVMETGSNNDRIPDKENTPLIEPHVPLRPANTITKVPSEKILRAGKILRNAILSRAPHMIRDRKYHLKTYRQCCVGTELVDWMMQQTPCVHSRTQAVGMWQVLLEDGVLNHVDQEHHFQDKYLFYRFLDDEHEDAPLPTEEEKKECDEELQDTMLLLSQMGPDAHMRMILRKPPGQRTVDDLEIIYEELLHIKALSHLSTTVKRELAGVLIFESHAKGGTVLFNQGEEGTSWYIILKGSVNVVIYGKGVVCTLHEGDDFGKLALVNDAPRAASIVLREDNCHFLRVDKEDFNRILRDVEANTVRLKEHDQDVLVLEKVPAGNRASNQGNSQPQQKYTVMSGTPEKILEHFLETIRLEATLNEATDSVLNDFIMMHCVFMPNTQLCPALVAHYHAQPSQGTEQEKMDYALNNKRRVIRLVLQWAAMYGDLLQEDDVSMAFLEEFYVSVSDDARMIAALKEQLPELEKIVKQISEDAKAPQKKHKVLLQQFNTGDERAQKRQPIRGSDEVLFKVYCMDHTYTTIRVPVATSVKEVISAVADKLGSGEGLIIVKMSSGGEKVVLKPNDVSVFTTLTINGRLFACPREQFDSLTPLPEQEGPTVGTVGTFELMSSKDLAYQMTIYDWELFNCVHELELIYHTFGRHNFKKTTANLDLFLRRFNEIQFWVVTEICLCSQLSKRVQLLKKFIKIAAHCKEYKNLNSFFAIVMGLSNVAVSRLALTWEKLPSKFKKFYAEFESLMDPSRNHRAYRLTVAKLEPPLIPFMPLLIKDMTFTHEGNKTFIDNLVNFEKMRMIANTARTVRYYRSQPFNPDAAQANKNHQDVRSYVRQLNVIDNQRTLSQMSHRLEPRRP
# EPAC1 antag: blocks human EPAC1 exchange factor. O95398. EPAC1 GEF assay, Rap1b-BODIPY-GDP exchange fluorescence. Potency, µM (doses to about 115 µM), for inactives: top-dose activity change, negative = inhibition, hits mostly inhibitors. hit rate 0.14% among 360,000. AID 720709;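 further: plate controls were vehicle for no effect and positive control for full effect; nearly all actives have a fitted effect of over 50% in size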
# EPAC1 ag: agonists of human EPAC1; O95398; EPAC1 agonist qHTS, biochemical assay; response scale: 100% = response to 6.5 mM cAMP; Potency, µM (series often up to 154 µM), inactives show at the top dose activation, usual class: activators; hit rate 0.073% among 360,000; AID 720707; further: nearly all actives have a fitted effect of over 60% in size
#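 Read-out is the fluorescence drop as BODIPY-GDP leaves Rap1B (480 nm excitation, 540 nm emission), recorded every 5 minutes over 30 minutes. Reactions held 100 nM EPAC1, 250 nM Rap1B–BODIPY-GDP and 50 uM GDP, with 6.5 mM cAMP setting full activation.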
# TDP1 inh: TDP1 (human) enzyme inhibition; hit rate 0.28% among 350,000; AID 485290; recombinant TDP1, AlphaScreen DNA substrate cleavage; Potency, µM (series often up to 130 µM), for the others: at the top dose activity change, negative = inhibition, hits mostly inhibitors; Q9NUW8; further: on the % scale 0 is the no-effect control and ±100 the full control effect; nearly all actives have a fitted effect of over 40% in size
#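 Recombinant E. coli-expressed Tdp1 (1 nM) preincubated with compound 15 min at RT, then 5'-biotin/3'-phosphotyrosine-FITC DNA substrate (15 nM) added for 5 min. AlphaScreen beads (10 ug/ml) added, 10 min RT; tyrosine-FITC cleavage read as signal loss.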
# ERG Ets-DNA blk: ERG Ets/DNA interaction inhibition | hit rate 0.028% among 370,000 | AID 624246 | Potency, µM (top dose mostly 76.9 µM), for inactives: at the highest dose FP activity, negative = inhibition, hits mostly inhibitors | fluorescence polarization, His-ERG Ets domain / labelled DNA | P11308; active means well fitted inhibition curve with a large enough effect in the polarisation, with a control signal flat; inconclusive means small, poorly fitted or top-dose-only effect, or effect the other way, or a change in a side signal; inactive means no such curve, though single readings can be large or run the other way; the % refers to the polarisation;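 further: polarization taken with two DNA probes labelled with fluorescein and Texas red; % of control where 0% means no effect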
#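 His-tagged ERG Ets domain (1 uM in the protein solution; 300mM KCl, 50mM Tris-HCl, 1mM EDTA, 1mM DTT, pH 7.5) received compound, then a probe mix of 5 nM fluorescein-DNA and 100nM Texas-615-DNA. Fluorescence polarization was read for both dyes.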
# EPAC2 ag: activates human EPAC2 exchange factor. hit rate 0.079% among 360,000. Potency, µM (doses to about 154 µM), for inactives: at the highest dose activation, most hits filed as activators. Q8WZA2. EPAC2 activation, biochemical qHTS; response scale: 100% = 6.5 mM cAMP response. AID 720711; further: nearly all actives have a fitted effect of over 50% in size
#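 Compounds were titrated in qHTS against a Rap1B-BODIPY-GDP (250 nM) complex with EPAC2 (100 nM) and GDP (50 uM). BODIPY-GDP release tracked at 480/540 nm over 30 min at room temperature, normalized to 6.5 mM cAMP.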
# Numbers without * were called inactive; i = inactive; ? = inconclusive; · = no result given; [ ] = remark or other dose. Compounds with a hit are over-represented: about 0.54% of the library has one in this group of screens. Unless noted, the call rests on the fitted dose curve; in most records, active means well fitted curve in the direction sought with a large enough effect; inconclusive means small, poorly fitted or top-dose-only effect, or another doubt; inactive means no such curve, though single readings can be large; an effect the other way counts as inactive or inconclusive. Potency means the concentration at half of the fitted maximal effect.
SMILES,EPAC2 antag,EPAC1 antag,EPAC1 ag,TDP1 inh,ERG Ets-DNA blk,EPAC2 ag
CCCN1CNc2c(c(=O)[nH]c(=S)n2CCc2ccc(C)c(C)c2)C1,·,·,·,1%,·,·
CCCCC(C)/C=C(C)/C=C(\C)C(=O)NC1=CC(O)(/C=C/C=C/C=C/C(=O)NC2=C(O)CCC2=O)C2OC2C1=O (configuration not stated),·,·,·,-10%,·,·
N#Cc1ccc(S(=O)(=O)N2CCN(c3nc(-c4ccccc4)nc4ccccc34)CC2)cc1,·,·,·,0%,·,·
COc1ccc(Cn2ncc3c4sc(C)cc4n(C)c3c2=O)cc1,·,·,·,-3%,·,·
Fc1cc(F)cc(Nc2nc(NC3CCCC3)nc(C3CO3)n2)c1 (configuration not stated),·,·,·,2%,·,·
O=C(c1ccccc1)c1ccc2ccccc2c1,?,6%,12%,·,9%,18%
N#Cc1nc(Nc2cc(Cl)cc(Cl)c2)nc(NC2CCCC2)n1,·,·,·,-4%,·,·
CC(Sc1nc2c(c(=O)[nH]1)CCCC2)C(=O)Nc1ccc(Br)cn1 (configuration not stated),-2%,6%,-7%,40µM*,-7%,2%
CCCCc1cc2c(cn1)=C(OC(=O)c1ccco1)C(C)(OC(=O)CC)C(=O)C=2 (configuration not stated),·,·,·,14%[12.3 µM],·,·
C[C@@]12C(=O)Nc3cc(F)ccc3C(=O)N1[C@H]1c3cc(Br)ccc3OC[C@@H]1[C@@H]2c1ccccc1,150%,6%,-9%,1%,10%,79µM*
O=C(N/N=C/c1ccccc1F)c1cc2c(ccc3ccccc32)o1,4%,6%,2%,8.9µM*,9%,2%
COc1ccc(C2Nc3ccc(NC(C)=O)cc3C(=O)N2Cc2cccc(Cl)c2)cc1COc1ccc(NC(C)=O)cc1 (configuration not stated),·,·,·,-5%,·,·
O=C1/C(=C\c2ccc(Br)cc2)SC(=S)N1NS(=O)(=O)c1ccccc1,18µM*,?,-5%,5%,8%,-12%
O=C(OCC(=O)N1CCCC1=O)c1nc(Cl)c(Cl)c(Cl)c1Cl,5%,7%,0%,45µM*,15%,3%
CN(C)c1ccc2c(-c3ccccc3)c3ccc(=[N+](C)C)cc-3oc2c1,·,·,·,21%,·,·
Cc1ccc(S(=O)(=O)N2CCN(c3nc(-c4cncnc4)nc4ccccc34)CC2)cc1,·,·,·,3%,·,·
Cc1cc(NS(=O)(=O)c2ccc(Nc3nc(-c4sc(N)nc4C)cs3)cc2)no1,32µM*,?,5%,-11%,10%,-4%
O=C(CN1CCCCC1)Nc1cc(Cl)ccc1Oc1ccccc1,28µM*,-5%,1%,0%,9%,2%
Fc1ccc(N2N=C(c3cccs3)CC2c2ccccc2)cc1 (configuration not stated),?,8%,4%,13µM*,-1%,3%
O=C(/C=C/c1ccc(N2CCC(c3ccccc3)=N2)cc1)c1ccccc1,10%,44%,-20%,-2%,117%,-30%
CN(C)c1ccc(NC(=O)COC(=O)c2ccc3c(c2)OCO3)cc1,-2%,9%,2%,5%,-7%,-4%
CN(C)c1ccc(/C=C/C(=O)c2ccccc2O)cc1,4%,7%,14%,12%,29%,15%
CC12C(=O)N(c3nccs3)C(=O)C1C1C=CC2C1 (configuration not stated),13%,8%,1%,22µM*,-1%,-4%
Oc1[nH]c2ccc(Br)cc2c1N=Nc1ccc(F)cc1,71µM*,?,-129%,·,-5%,-170%
Cc1ccc(NS(=O)(=O)c2cccc(F)c2)cc1C,·,·,·,0%,·,·
SMILES,EPAC2 antag,EPAC1 antag,EPAC1 ag,TDP1 inh,ERG Ets-DNA blk,EPAC2 ag
O=c1[nH]c(/C=C/c2ccccc2F)nc2ccccc12,2%,-4%,-1%,45µM*,-6%,0%
Clc1nc(NCc2ccco2)c2[nH]cnc2n1,·,·,·,3%,·,·
CCCC(=O)NC(c1ccc(Cl)cc1Cl)c1ccc2cccnc2c1O (configuration not stated),-13%,-13%,3%,·,2%,4%
Cc1ccc(NS(=O)(=O)c2cc3c(cc2-c2cn[nH]c2)NC(=O)CO3)cc1C,·,·,·,-1%,·,·
COc1cc(C=NNc2ccc(S(=O)(=O)Nc3ccccc3C(=O)O)cc2[N+](=O)[O-])ccc1O,?,89µM*,-4%,0%,4%,-16%
O=c1oc2ccccc2nc1/C=C(O)/C=C/c1ccc(F)cc1,7%,13%,11%,0%,-5%,0%
CCCn1c(N)c(C(=O)CSc2nnc(-c3c[nH]c4ccccc34)n2C2CC2)c(=O)[nH]c1=O,3%,-5%,5%,4%,-5%,5%
COc1ccc(/C=C2/SC(=O)N(CCC(=O)Nc3ccc(S(=O)(=O)Nc4nccs4)cc3)C2=O)cc1,-1%,50µM*,-10%,2%,-1%,14%
COc1ccc(C(=O)/C=C/c2ccc(N(C)C)cc2)c(OC)c1,57%,17%,100µM*,1%,18%,-26%
O=S1(=O)C=C(Oc2ccc3ccccc3c2)c2ccccc21,25µM*,-1%,5%,-3%,1%,11%
COc1cc2cc3c(N)c(C(=O)NCc4ccco4)sc3nc2cc1OC,-3%,-7%,-4%,6%,?,-2%
CCN(CC)Cc1cc(O)c(CN(CC)CC)cc1O,18%,-12%,13%,7.9µM*,-9%,9%
O=Cc1cc(N=Nc2ccc(S(=O)(=O)O)cc2)ccc1O,-22%,-25%,6%,·,3%,15%
CCc1nnc(NS(=O)(=O)c2ccc(N/C=C\C(=O)c3ccc4ccccc4c3)cc2)s1,-8%,50µM*,3%,-11%,2%,6%
O=C(CSc1nc(-c2ccccc2)nc2c1Cc1ccccc1O2)Nc1ccccc1,·,·,·,-2%,·,·
CN(C)/C=C1\C=C2C(=O)c3ccccc3N2C1=O,418%,-37%,?,-2%,?,35µM*
CC(=O)OCCn1c2nc(=O)[nH]c(=O)c-2nc2cc(C)c(C)cc21,i,i,50µM*,3.5µM*,35µM*,100µM*
CCOC(=O)/C=C/c1cc(F)c(S(=O)(=O)N2CCN(S(=O)(=O)c3ccc4c(c3)OCCO4)CC2)cc1F,·,·,·,1%,·,·
COc1cccc(C2c3c(ncn(Cc4cccs4)c3=N)Oc3ccc4ccccc4c32)c1 (configuration not stated),·,·,·,5%,·,·

# Screening results as filed in PubChem BioAssay.
